Assay outcomes (PubChem)
Most compounds without a hit are left out; they make up all but 4.5% or so of the library.
Rce1 inhib – yeast Rce1p protease inhibitors, primary screen, biochemical, fluorescence, cell-free homogeneous; yeast membranes, quenched prenylated peptide cleavage fluorescence; calls only; CAAX prenyl protease 2 (Saccharomyces cerevisiae (strain ATCC 204508 / S288c)), Q03530; hit rate 0.27% among 290,000;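 active = fall in fluorescence gain of 50% or more versus controls, with final raw signal at or below 3038400; inconclusive = same 50% fall but final raw signal above 3038400; inactive = fall in fluorescence gain under 50%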;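 note: plate controls were neutral control wells for no effect and wells lacking membranes for full effect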
Rtt109 Vps75 – inhibitors of C. albicans Rtt109/Vps75 HAT, primary screen, biochemical, ThioGlo CoA-SH fluorescence, plate reader; Histone acetyltransferase RTT109 (Candida albicans (strain SC5314 / ATCC MYA-2876)), …; inhibition, % at 34.9 µM; purified Rtt109/Vps75, 4 h; hit rate 0.16% among 330,000;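 active = inhibition of at least 50% in every replicate; inconclusive = best replicate reaches 50% inhibition but some replicates fall short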
Target sequence (Q5AAJ8 whole entry, looked up): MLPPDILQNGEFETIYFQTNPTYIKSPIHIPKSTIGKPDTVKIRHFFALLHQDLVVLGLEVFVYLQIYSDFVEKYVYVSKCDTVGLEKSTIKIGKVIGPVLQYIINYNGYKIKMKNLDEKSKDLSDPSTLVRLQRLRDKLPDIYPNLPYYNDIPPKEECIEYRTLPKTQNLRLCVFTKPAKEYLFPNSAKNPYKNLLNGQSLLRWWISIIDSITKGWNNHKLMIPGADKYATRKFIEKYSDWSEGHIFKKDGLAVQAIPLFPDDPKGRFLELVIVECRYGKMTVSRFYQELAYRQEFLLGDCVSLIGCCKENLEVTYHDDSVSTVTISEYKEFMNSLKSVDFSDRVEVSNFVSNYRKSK
Efflux pump mplx – inhibitors of Candida efflux pumps in yeast, primary screen, S. cerevisiae, Nile Red, multiplex | AID 485275, 2010 | hit rate 0.44% among 330,000 | S. cerevisiae Candida pump triplex | inhibition, % at 10 µM;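 active = plate passing quality check with inhibition over a set limit, or well fluorescence over plate mean plus 4 SD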;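 note: Nile Red retained in pooled yeast measured as flow cytometry median fluorescence; 0% = buffer negative control and 100% = Enniatin B positive control; higher means more Nile Red kept so more efflux inhibition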
ALR H2O2 inh – inhibitors of human ALR sulfhydryl oxidase, primary screen, biochemical, H2O2 detection, HRP-luminol luminescence, single point; hit rate 3.8% among 290,000; AID 485317, 2010; FAD-linked sulfhydryl oxidase ALR (Homo sapiens), P55789; purified ALR, DTT oxidation; inhibition, % (test concentration not listed);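 active = mean replicate inhibition above about 79%, with every replicate also reaching it, limit read from the data; inconclusive = only one of the two criteria met; inactive = mean below limit and not every replicate reaching it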
Target sequence (P55789 whole entry, looked up): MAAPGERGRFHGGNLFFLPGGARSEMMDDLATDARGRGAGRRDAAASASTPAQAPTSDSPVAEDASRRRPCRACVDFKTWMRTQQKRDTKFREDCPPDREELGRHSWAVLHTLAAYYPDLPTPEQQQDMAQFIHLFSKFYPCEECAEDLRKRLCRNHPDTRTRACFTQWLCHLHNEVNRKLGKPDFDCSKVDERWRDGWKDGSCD
GRK2 aptamer HTS – compounds blocking aptamer binding on GRK2 – biochemical, human GRK2, bead flow cytometry, HTS, primary screen. FAM-aptamer displacement from GRK2. inhibition of aptamer binding, % at 10 µM. hit rate 0.59% among 330,000. AID 488847, 2010;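 active = inhibition of aptamer binding above 40%, roughly 3 SD of noise, on plates passing a quality check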;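 note: median bead fluorescence of bound FAM aptamer so fluorescent compounds give negative values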
HDAC3 inh – HDAC3 deacetylase inhibitors, primary screen, biochemical, fluorescence, cell-free homogeneous; Histone deacetylase 3 (Homo sapiens), O15379; inhibition, % at 8.3 µM; AID 2718, 2010; recombinant HDAC3, fluorogenic peptide/trypsin coupled; hit rate 0.15% among 320,000; in the data active = inhibition above about 26%, passing the limit was not always enough; inconclusive = no clear call, values can overlap the other calls
Active calls of the source: *; i = inactive; ? = inconclusive; . = no result given; + = active, no number.

SMILES	Rce1 inhib	Rtt109 Vps75	Efflux pump mplx	ALR H2O2 inh	GRK2 aptamer HTS	HDAC3 inh
COc1ccc(/C=N/NC(=O)c2ccn[nH]2)cc1COc1ccc(Cl)cc1	i	7	0	0	2	17
COc1ccc(C2/C(=C(/O)c3ccc(C)cc3)C(=O)C(=O)N2CCCN2CCOCC2)cc1 (stereo not drawn)	i	-1	0	28	3	5
CCCC(=O)n1nc(-c2ccc(C)cc2)nc1NCc1ccco1	i	-1	0	90*	4	2
C=C(C)Cn1c(SCC(=O)O)nc2c1c(=O)[nH]c(=O)n2C	i	-9	0	-1	3	.
CC[C@]12c3[nH]c4cc(-c5ccco5)ccc4c3CCN1C(=O)[C@@H](CC(=O)NCc1cccc(C(F)(F)F)c1)C[C@@H]2C(=O)N1CCN(C(=O)c2ccco2)CC1	.	-8	0	.	3	.
CCOC(=O)Nc1sc2c(c1C(N)=O)CCC(C)C2 (stereo not drawn)	i	1	0	-9	2	1
Cc1nc(-c2cccc(S(=O)(=O)N3CC(C)OC(C)C3)c2)cs1 (stereo not drawn)	i	-5	0	98*	4	-7
Cc1ccc2cc(CN(CC3CCCO3)C(=S)NCc3ccco3)c(=O)[nH]c2c1C (stereo not drawn)	i	-3	1	.	0	.
O=S(=O)(NNc1ccc(F)cc1F)c1cccc(Cl)c1	i	7	0	98*	0	1
O=C(CSc1ccccc1)Nc1ccccc1C(=O)O	i	4	0	35	0	-8
CCCN(C(=O)COc1ccc(C(C)=O)cc1OC)C1CCS(=O)(=O)C1 (stereo not drawn)	.	0	0	-4	0	-2
O=C(CCCCCNC(=S)Nc1ccccc1)C[N+](=O)[O-]	i	.	0	-5	0	29*
O=C(O)CN1C(=O)/C(=C\c2cccc(OCc3ccccc3)c2)SC1=S	i	-1	0	83*	5	2
CCCCCCCSc1ncnc2[nH]ncc12	.	2	.	.	.	.
CCCc1cc(=O)oc2cc(C)cc(OC(C)C(=O)NCC(O)c3ccccc3)c12 (stereo not drawn)	i	-4	0	0	0	-15
CCC1C(=O)NCCN1C(=O)c1ccc(OC)c(OC2CCN(C(C)=O)CC2)c1 (stereo not drawn)	i	0	0	-1	26	3
O=C(NCc1ccccc1)/C(=C/c1ccco1)NC(=O)c1ccco1	i	1	0	93*	0	-11
CC(=O)NC1C(=O)N=C(SCC(=O)Nc2ccc(C(F)(F)F)cc2Cl)NC1=O (stereo not drawn)	i	-15	0	98*	2	14
O=C(OCC(=O)N1CCN(C(=O)c2ccco2)CC1)c1cc(-c2ccc(Cl)c(Cl)c2Cl)nc2ccccc12	i	-1	0	.	0	2
CNc1nc(-c2ccc3c(c2)CCN3C(=O)c2ccccc2F)cs1	i	-2	.	.	.	.
COc1ccc(-c2cc(=O)c3c(O)cc(OC4OC(COC5OC(C)C(O)C(O)C5O)C(O)C(O)C4O)cc3o2)cc1O (stereo not drawn)	i	3	0	11	5	4
CC(NC(=O)c1ccc(N(C)C)cc1)C(c1cccs1)N1CCN(C)CC1 (stereo not drawn)	i	3	0	78*	1	2
O=C(CCl)NCc1cc(-c2ccc(Cl)cc2)no1	.	2	0	97*	0	12
COc1ccccc1OCC(=O)NNC(=S)NC(=O)c1ccco1	i	4	0	89*	0	4
C[C@@H](NC(=O)/C(C#N)=C/c1ccc(O)c(O)c1)c1ccccc1	.	-5	1	99*	2	7
SMILES	Rce1 inhib	Rtt109 Vps75	Efflux pump mplx	ALR H2O2 inh	GRK2 aptamer HTS	HDAC3 inh
CCN(CC)c1ccc(NC(=O)CCS(=O)(=O)c2cccc3nsnc23)c(C)c1	i	-4	0	99*	2	-10
Cc1cc(C)n(-c2nnc(C)n2/N=C/c2ccco2)n1	i	6	0	-3	0	8
O=C(COc1ccccc1[N+](=O)[O-])Nc1cc(Cl)ccc1C(=O)O	i	7	0	54	3	2
Cc1ccc(CN2C3=NCCN3c3ccccc32)cc1	i	-4	0	.	0	5
Cc1ccc(-n2[nH]c(C)c(/C=N/NC(=O)c3ccc(O)cc3O)c2=O)cc1	i	2	0	94*	0	2
Cc1c(Cl)c(-c2n[nH]c(=S)n2-c2ccc(F)cc2)nn1C	i	3	0	91*	0	8
O=C(O)CCSCC(=O)c1ccc2c(c1)OCCO2	i	9	0	98*	0	-4
CCCCC(=O)Nc1ccc(C(=O)NNC(=S)NC(=O)c2ccco2)cc1	i	-12	0	2	0	-7
O=c1oc(-c2cccnc2)nc2ccccc12	i	5	0	.	3	?
CCCn1c(SCC(=O)N(C)CC(=O)Nc2ccc(Cl)cc2)n[nH]c1=O	.	-3	0	.	0	6
Cc1ccc(C(=O)NC(=C(Cl)Cl)S(=O)(=O)c2ccc(C)cc2)cc1	i	4	0	99*	0	-5
Cc1nnc2sc(SCC(=O)Nc3cccc(Cl)c3)nn2c1=O	i	10	0	98*	1	-4
COc1ccc(N2CCN(C(CNC(=O)C(C)C)c3ccc4c(c3)OCO4)CC2)cc1 (stereo not drawn)	i	16	0	86*	1	-1
O=c1c(O[C@@H]2O[C@H](CO)[C@@H](O)[C@H](O)[C@H]2O)c(-c2ccc(O)c(O)c2)oc2cc(O)cc(O)c12	i	.	.	.	.	.
O=C(O)c1c(C(=O)O)c(-c2ccc(Cl)c(Cl)c2)n2c1CSC2	i	6	0	97*	6	-5
O=C(NC(=S)NNC(=O)c1ccco1)c1ccc(F)cc1	i	2	0	?	0	3
O=C(c1ccc(N2CCOCC2)cc1)N1CCCC(Nc2ccccc2)C1 (stereo not drawn)	i	-1	0	73	0	-13
CCOc1cc(/C=C2\C(=N)N3N=C(S(=O)(=O)CC)SC3=NC2=O)ccc1OC(=O)c1ccco1	i	18	0	37	1	9
CCOC(=O)c1c(N2C(=O)CC(Sc3ccccc3C(=O)O)C2=O)sc2c1CCCC2 (stereo not drawn)	i	88*	0	22	2	-7
CCOC(=O)c1csc(NC(=O)CSc2nnnn2CC)n1	i	0	0	99*	1	-3
Cc1nnc(SCC(=O)N/N=C/c2cc(Cl)c(O)c(Cl)c2)s1	i	-5	-1	82*	8	4
CCOc1ccc(N2C(=O)Nc3ccccc3C2(O)C(=O)NCc2ccccc2)cc1 (stereo not drawn)	i	11	0	92*	4	2
O=C(O)c1cc(S(=O)(=O)N2CCOCC2)ccc1N1CCCCC1	i	1	0	-3	4	-2
